Assay outcomes (PubChem)
Nrf2 activator = qHTS of Nrf2 Activators | Potency, µM (doses to about 46.1 µM), usual class: activators | actives 0.31% (n = 410,000) | AREc32 ARE-luciferase reporter (MCF7-derived line), luminescence, 24 h; note: nearly all actives have a fitted effect of over 65% in size
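Luciferase luminescence (Steady-Glo, 30 min at room temperature) served as the read-out of ARE activation in AREc32 cells treated with compounds for 24 hr at 37 deg C.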
A549 viability = Nrf2 qHTS screen for inhibitors: counterscreen for cytotoxicity; A549 ARE-Fluc cells, CellTiter-Fluor viability, 18-24 h; Potency, µM (series often up to 46 µM), most hits filed as inhibitors; actives 0.16% (n = 390,000)
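A549 ARE-Fluc cells in 5% FBS OPTI-MEM, 5000 cells/well, rested 2 h then exposed to compounds in concentration-response for 18-24 h at 37 °C. Viability by CellTiter-Fluor fluorescence (Ex 405/Em 525) after 30 min; luciferase luminescence (BugLite, 15 min, RT) read afterwards.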
Anesthetic bind = qHTS Assay for Identification of Novel General Anesthetics; Ferritin light chain (Equus caballus), P02791; apoferritin/1-aminoanthracene competitive binding, fluorescence; Potency, µM (doses to about 77.5 µM), most hits filed as inhibitors; actives 0.074% (n = 350,000); AID 485281, 2010; note: nearly all actives have a fitted effect of over 20% in size
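Horse-spleen apoferritin (10 uM) in 50% saturated 1-aminoanthracene in PBS was incubated 10 min at room temperature with compound. Fluorescence (ex 380, em 535 nm) was normalized to free and bound 1-AMA, with concentration-response fitted by a four-parameter Hill equation.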
IDH1 R132H inh = qHTS for Inhibitors of mutant isocitrate dehydrogenase 1 (IDH1): qHTS | Isocitrate dehydrogenase [NADP] cytoplasmic (Homo sapiens), O75874 | IDH1-R132H enzyme, NADPH consumption, diaphorase/resazurin fluorescence | Potency, µM (doses to about 76.6 µM), hits mostly inhibitors | actives 0.093% (n = 390,000) | AID 602179, 2012; note: nearly all actives have a fitted effect of over 65% in size
Target sequence (O75874 whole entry R132H, stated change not applied): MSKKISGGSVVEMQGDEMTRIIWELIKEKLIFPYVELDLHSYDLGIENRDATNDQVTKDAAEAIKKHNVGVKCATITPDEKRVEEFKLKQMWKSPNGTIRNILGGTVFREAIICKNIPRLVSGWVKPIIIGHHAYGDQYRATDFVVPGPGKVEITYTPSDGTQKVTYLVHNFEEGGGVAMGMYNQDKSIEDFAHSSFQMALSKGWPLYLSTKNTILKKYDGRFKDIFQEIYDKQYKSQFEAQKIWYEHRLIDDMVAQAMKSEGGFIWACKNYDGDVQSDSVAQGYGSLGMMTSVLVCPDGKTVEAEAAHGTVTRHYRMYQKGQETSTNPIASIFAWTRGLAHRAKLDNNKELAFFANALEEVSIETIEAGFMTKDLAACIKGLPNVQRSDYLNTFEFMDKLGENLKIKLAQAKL
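IDH1-R132H (0.5 ug/mL) preincubated 30 min with compound, then NADPH (0.016 mM) and alpha-KG (2 mM) added; 80 min at RT, pH 7.5. Remaining NADPH coupled via diaphorase/resazurin to fluorescence (540/590 nm); concentration-response curves normalized to no-enzyme control.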
Nrf2 block = Nrf2 qHTS screen for inhibitors; A549 ARE-Fluc reporter, luciferase luminescence, 18-24 h; Potency, µM (top dose mostly 46 µM), usual class: inhibitors; actives 2.1% (n = 360,000); AID 504444, 2011; note: nearly all actives have a fitted effect of over 60% in size
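Two sequential reads on A549 ARE_Fluc cells exposed to compound for 18-24 h: a CellTiter-Fluor fluorescence read for viability, then a luciferase luminescence read for Nrf2/ARE activity.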
Giardia kill = Small Molecules that selectively kill Giardia lamblia: qHTS; Giardia lamblia trophozoite viability; activity change, % at 7.66 µM, hits read low; actives 0.15% (n = 340,000); AID 540267, 2011; in the data active = activity change below about -80%; inconclusive = between about -30% and that limit;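 note: parasites exposed to compound for two days anaerobically before the ATP read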
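Viability, read as ATP luminescence: trophozoites at 100 cells/well, compound added, 48 hrs anaerobic at 37 deg C, then 15-30 min room-temperature development before reading.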
A number is an active result; 0 = inactive; ? = inconclusive; - = not tested or not shown; [ ] = remark or other dose. The list is not random: actives were taken first. Their share in the collection is about 2.3%. Unless noted, calls come from the whole dose curve; as a rule, active = well fitted curve in the direction sought with a large enough effect; inconclusive = small, poorly fitted or top-dose-only effect, or another doubt; inactive = no such curve, though single readings can be large; an effect the other way counts as inactive or inconclusive.

SMILES | Nrf2 activator | A549 viability | Anesthetic bind | IDH1 R132H inh | Nrf2 block | Giardia kill
CCOC(=O)[C@H]1[C@H]2COc3ccc(Cl)cc3[C@@H]2N2C(=O)c3ccc(F)cc3NC(=O)[C@@]12C | 0 | 0 | - | 0 | 23µM | 0
COc1ccc(C(=O)NCC(=O)OCC(=O)c2ccc3c(c2)OCCO3)cc1 | 0 | 0 | 13µM | 0 | 0 | 0
COc1ccc(CCNc2ncnc3c2cnn3-c2cc(Cl)ccc2C)cc1 | 0 | 0 | 0 | 0 | - | -
O=C(/C=C/Nc1ccc(F)cc1)c1cccs1 | 6.3µM | 0 | - | 0 | ? | 0
COc1ccc(Nc2cc(C(=O)NCCCN(C)Cc3ccccc3)c3ccccc3n2)cc1OC | 0 | 0 | ? | 0 | - | -
COc1ccc(C(=O)N(Cc2ccccc2)Cc2cccs2)c(O)c1 | - | 0 | - | - | 0 | -
O=C(N/N=C\c1ccc(CNS(=O)(=O)c2ccc(Cl)cc2)o1)C(=O)Nc1ccc(Oc2ccccc2)cc1 | 0 | ? | 0 | 0 | 16.4µM | 0
COc1ccc(-c2cc(C)no2)cc1S(=O)(=O)N1CCN(c2ccccn2)CC1 | 0 | 0 | 0 | 0 | 18µM | 0
COc1cccc(Nc2nc(N)nc(CCl)n2)c1 | 12.6µM | 0 | 0 | 0 | 0 | 0
Cc1ccc(C(=O)C[n+]2ccc3ccccc3c2)cc1 | 0 | 0 | 0 | 0 | ? | 0
CCc1nnc(NS(=O)(=O)c2ccc(NC(=O)c3cccc([N+](=O)[O-])c3)cc2)s1 | 0 | 0 | 0 | 0 | 0 | 0
Cc1ccccc1C(=O)N1CCCC(CCC(=O)N2CCN(c3ccccn3)CC2)C1 (configuration not stated) | 0 | 0 | 0 | 0 | 23.1µM | 0
Cc1ccc(C)c(/C=C/C(=O)c2ccccc(=O)c2O)c1 | ? | ? | 0 | 0 | 23µM | 0
Cc1cccc(COCC(Cc2ccccc2)N2CCN(C(=O)c3cccc(Cl)c3)CCC2=O)c1 (configuration not stated) | 0 | ? | 0 | 0 | 21µM | 0
COc1cccc(CCn2c(N)cc(=O)[nH]c2=S)c1OC | - | 0 | - | - | 0 | 0
COc1ccccc1NC(=O)C1=C(C)Nc2nc(SCc3ccccc3)nn2C1c1ccccn1 (configuration not stated) | 0 | 0 | 0 | 0 | 0[9.27 µM] | -
Cc1csc2ncnc(N3CCN(C(=S)Nc4ccc(C(F)(F)F)cc4)CC3)c12 | 0 | 0 | 0 | 0 | 26µM | 0
CC(=O)OC[C@@H]1O[C@H](C/C=N\O[C@@H]2O[C@H](COC(C)=O)[C@@H](OC(C)=O)[C@H](OC(C)=O)[C@H]2OC(C)=O)C=C[C@@H]1OC(C)=O | - | - | 0[15.3 µM] | - | - | -
CCc1nnc(NS(=O)(=O)c2ccc(NS(=O)(=O)c3ccccc3[N+](=O)[O-])cc2)s1 | 0 | 0 | 0 | 0 | 0 | 0
COc1ccc(-c2cc(C(F)(F)F)nc(SCC(=O)Nc3ccc(C(C)=O)cc3)n2)cc1 | 0 | 0 | 0 | 0 | 23µM | -
N#Cc1cc([N+](=O)[O-])ccc1NC(=O)COC(=O)C12CC3CC(CC(C3)C1)C2 | - | - | 35µM | - | - | -
CCn1nc(C(=O)NNC(=O)c2ccccc2)c2ccccc2c1=O | 16µM | 0 | - | 0 | ? | 0
CNc1nc2c(c(=O)n(C)c(=O)n2C)n1Cc1ccccc1 | 0 | 0 | 0 | 0 | 7.3µM | 0
Cc1ccc(Cl)cc1NS(=O)(=O)c1cc2c(cc1F)NC(=O)CC2 | - | 0 | - | - | 0 | -
CC(C)(O)c1cc2ccc(C#Cc3ccsc3)cc2c(=O)o1 | 5.01µM | 0 | - | 0 | 0 | 0
SMILES | Nrf2 activator | A549 viability | Anesthetic bind | IDH1 R132H inh | Nrf2 block | Giardia kill
O=S(=O)(c1ccsc1)N1CCN(c2nc(-c3cccs3)nc3ccccc23)CC1 | - | 0 | - | - | 0 | -
O=C(/C=C/c1ccc(Br)o1)NC(c1ccccc1)c1ccccc1 | 0 | 0 | 0 | 0 | 26µM | 0
CC1CCN(S(=O)(=O)c2ccc(NC(=O)Cc3ccc(S(=O)(=O)N4CCOCC4)s3)cc2)CC1 | 0 | 0 | - | 0 | ? | 0
CCS(=O)(=O)c1c(Nc2cc(C)ccc2C)sc(C(=O)c2ccccc2)c1N | 0 | 0 | 0 | 0 | 23.1µM | -
CC(C)C(C)NC(=O)COc1ccc(Sc2ccc(OCC(=O)NC(C)C(C)C)cc2)cc1 (configuration not stated) | 0 | 0 | 0 | 0 | 21µM | 0
COc1cc(NC(=O)CSc2nc3nc(C)c(Cc4ccccc4Cl)c(C)n3n2)cc(OC)c1 | 0 | 0 | ? | 0 | - | -
CC(C)N(C(=O)CO/N=C/c1cccc([N+](=O)[O-])c1)C(C)C | 0 | 0 | 45µM | 0 | 0 | 0
